TrxR1 substrate – qHTS Assay for Substrates of Mammalian Selenoprotein Thioredoxin Reductase 1 (TrxR1): qHTS | Thioredoxin reductase 1, cytoplasmic (Rattus norvegicus), O89049 | purified TrxR1 substrate turnover, NADPH consumption readout | Potency, µM (top dose mostly 114 µM), inactives show at the highest dose activity change, negative = substrate turnover | 390,000 compounds, 0.01% hits | AID 588456, 2011; also: potency is read from the fitted curve at half-maximal effect; % is scaled to controls: 0 for no effect and ±100 for the full control effect; nearly all actives have a fitted effect of over 50% in size
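Rat TrxR1, dispensed at 90 nM, was prereduced with 400 uM NADPH (final) for 5 min at ~22 deg C, then incubated with compound 15 min before 400 uM selenite. A first-read NADPH fluorescence drop versus no-compound background flagged substrates.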
TrxR1 inh-1 – qHTS Assay for Inhibitors of Mammalian Selenoprotein Thioredoxin Reductase 1 (TrxR1): qHTS; Potency, µM (series often up to 114 µM), without a hit: at the highest dose activity change, negative = inhibition, actives largely listed as inhibitors; Thioredoxin reductase 1, cytoplasmic (Rattus norvegicus), O89049; 390,000 compounds, 1% hits; AID 588453, 2011; recombinant rTrxR1, NADPH fluorescence consumption, selenite substrate; also: potency is read from the fitted curve at half-maximal effect; % is scaled to controls: 0 for no effect and ±100 for the full control effect; nearly all actives have a fitted effect of over 65% in size
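Rat TrxR1 (90 nM in the dispensed reagent) was pre-reduced with 400 uM NADPH for 5 min at room temperature, then incubated with compound for 15 min. After 400 uM selenite was added, NADPH fluorescence (Ex 340/Em 450 nm) was followed for 8 min.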
FBPA coupling cs – qHTS Assay for Inhibitors of Fructose-1,6-bisphosphate Aldolase from Giardia Lamblia: Coupling assay counterscreen | activity change, negative = inhibition, % at 58.2 µM, hits read low | 290,000 compounds, 0.67% hits | coupling enzyme system counterscreen, AmpLite Red fluorescence; in the data active = activity change below about -30%; also: % is scaled to controls: 0 for no effect and ±100 for the full control effect
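Counterscreen lacking aldolase: glyceraldehyde-3-phosphate coupling-enzyme reagent preincubated 10 min at RT with compound (at 57.5 uM final), then substrate/coupling system with AmpLite Red added; fluorescence read at 525/598 nm after 20 min RT.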
Eya2 inh – qHTS Assay for Inhibitors of the Phosphatase Activity of Eya2; Protein phosphatase EYA2 (Homo sapiens), O00167; recombinant Eya2, OMFP fluorescence dephosphorylation (OMFP is methylfluorescein phosphate); Potency, µM (doses to about 76.9 µM), for inactives: at the top dose activity, negative = inhibition, hits mostly inhibitors; 330,000 compounds, 0.006% hits; AID 488837, 2010; also: potency is read from the fitted curve at half-maximal effect; % is scaled to controls: 0 for no effect and ±100 for the full control effect
Target sequence (O00167 whole entry, looked up): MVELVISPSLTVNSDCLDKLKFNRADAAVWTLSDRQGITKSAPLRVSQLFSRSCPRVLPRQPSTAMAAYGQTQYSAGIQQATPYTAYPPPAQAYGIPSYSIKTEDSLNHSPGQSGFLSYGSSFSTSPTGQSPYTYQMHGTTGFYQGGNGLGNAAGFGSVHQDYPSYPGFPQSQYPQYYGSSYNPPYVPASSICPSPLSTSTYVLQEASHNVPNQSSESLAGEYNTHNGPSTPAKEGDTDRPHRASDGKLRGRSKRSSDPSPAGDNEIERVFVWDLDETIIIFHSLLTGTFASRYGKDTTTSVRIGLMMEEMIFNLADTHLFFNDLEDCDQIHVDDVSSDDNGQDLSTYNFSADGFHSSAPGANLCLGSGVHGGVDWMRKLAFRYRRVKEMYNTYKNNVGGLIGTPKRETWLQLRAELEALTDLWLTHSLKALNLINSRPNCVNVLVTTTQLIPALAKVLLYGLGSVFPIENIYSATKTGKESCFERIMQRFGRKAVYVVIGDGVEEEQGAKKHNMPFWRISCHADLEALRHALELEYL
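Eya2 (0.2 uM) preincubated 10 min at ambient with compound, then OMFP substrate added at 50 uM; 10 min reaction in 50 mM HEPES pH 7.5, 50 mM NaCl, 5 uM MgCl2, 0.05% BSA, 1 mM DTT. Fluorescence read at Ex 485/Em 525 nm.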
mIDH1 inhibitor – qHTS for Inhibitors of mutant isocitrate dehydrogenase 1 (IDH1): qHTS; IDH1-R132H enzyme, NADPH consumption, diaphorase/resazurin fluorescence; 390,000 compounds, 0.093% hits; Potency, µM (doses to about 76.6 µM), without a hit: at the highest dose activity change, negative = inhibition, usual class: inhibitors; Isocitrate dehydrogenase [NADP] cytoplasmic (Homo sapiens), O75874; also: potency is read from the fitted curve at half-maximal effect; % is scaled to controls: 0 for no effect and ±100 for the full control effect; nearly all actives have a fitted effect of over 65% in size
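IDH1-R132H (0.5 ug/mL) preincubated 30 min with compound, then NADPH (0.016 mM) and alpha-KG (2 mM) added; 80 min at RT, pH 7.5. Remaining NADPH coupled via diaphorase/resazurin to fluorescence (540/590 nm); concentration-response curves normalized to no-enzyme control.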
TRb SRC2 Alpha – Protein Interaction Secondary Assay for Inhibitors of the Interaction of Thyroid Hormone Receptor and Steroid Receptor Coregulator 2, Alpha Screen; Potency, µM; shares compounds with TrxR1 inh-1; 30 compounds, 50% hits; AID 2444, 2010; AlphaScreen TRb LBD-SRC2 peptide binding, luminescence; calls by dose curve
HepG2 viability – Cell Viability Secondary Assay for Inhibitors of the Interaction of Thyroid Hormone Receptor and Steroid Receptor Coregulator 2 | shares compounds with TrxR1 inh-1 | HepG2 viability, ATP luminescence (CellTiter-Glo), 72 h | Potency, µM | 40 compounds, 50% hits; calls by dose curve
AR-SRC2 inh – Androgen Receptor Selectivity Assay for Inhibitors of the Interaction of Thyroid Hormone Receptor and Steroid Receptor Coregulator 2. shares compounds with TrxR1 inh-1. 25 tested, under 10 active. calls only. AR-LBD Tx-SRC2-3 fluorescence polarization, 3 h; call rule not given here
PPARg DRIP2 FP – PPAR gamma Selectivity Assay For Inhibitors of the Interaction of Thyroid Hormone Receptor and Steroid Receptor Coregulator 2; shares compounds with TrxR1 inh-1; PPARg LBD / Texas Red DRIP-2 peptide, fluorescence polarization, 3 h; Potency, µM; 25 tested, under 10 active; AID 2449, 2010; calls by dose curve
VDR SRC2 FP – Vitamin D Receptor Selectivity Assay for Inhibitors of the Interaction of Thyroid Hormone Receptor and Steroid Receptor Coregulator 2. 25 tested, under 10 active. VDR LBD/SRC2-3 peptide, fluorescence polarization, 3 h. shares compounds with TrxR1 inh-1. Potency, µM; calls by dose curve
TRb-SRC2 FP Fluo – Secondary Confirmation Assay for Inhibitors of the Interaction of Thyroid Hormone Receptor and Steroid Receptor Coregulator 2, Fluorescein Fluoroprobe. shares compounds with TrxR1 inh-1. TRb LBD / fluorescein-SRC2 peptide, fluorescence polarization. Potency, µM. 20 tested, under 10 active; call rule not given here
GR inh – qHTS Assay for Inhibitors of Mammalian Selenoprotein Thioredoxin Reductase 1 (TrxR1): Counterassay in Glutathione Reductase (GR) | 55 tested, under 10 active | shares compounds with TrxR1 inh-1 | activity change, negative = inhibition, % at 57.1 µM | purified GR, DTNB reduction absorbance 405 nm kinetic
TrxR1 inh-2 – qHTS Assay for Inhibitors of Mammalian Selenoprotein Thioredoxin Reductase 1 (TrxR1): Hit Validation in Primary Screen. shares compounds with TrxR1 inh-1. recombinant TrxR1, NADPH fluorescence consumption, selenite substrate. Potency, µM, usual class: inhibitors. 55 compounds, 50% hits. AID 652023, 2013
TrxR1 insulin – qHTS Assay for Inhibitors of Mammalian Selenoprotein Thioredoxin Reductase 1 (TrxR1): Insulin MOA Assay; Potency, µM; shares compounds with TrxR1 inh-1; TrxR1 Trx-coupled insulin reduction, NADPH absorbance 340 nm; 55 compounds, 20% hits;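 active = compounds with a measured potency under 100 micromolar; inconclusive = filed, but no rule given; inactive = potency at or above that, or unmeasurable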
TrxR1 inh-3 – qHTS Assay for Inhibitors of Mammalian Selenoprotein Thioredoxin Reductase 1 (TrxR1): DTNB Assay; shares compounds with TrxR1 inh-1; purified TrxR1, DTNB reduction, A412; Potency, µM; 55 compounds, 90% hits; AID 652256, 2013;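 active = a half-inhibiting concentration could be measured and was below 100 µM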
Starred values were filed as active, the others as inactive; i = inactive; ? = inconclusive; nt = no result given; ! = not confirmed by another sample; [ ] = another dose, or the depositor's remark. In the library only some 1.5% were active in any assay of this set; here they are far more common. Unless noted, calls follow the shape of the dose curve; as a rule, active = well fitted curve in the direction sought with a large enough effect; inconclusive = small, poorly fitted or top-dose-only effect, or another doubt; inactive = no such curve, though single readings can be large; an effect the other way counts as inactive or inconclusive.

SMILES	TrxR1 substrate	TrxR1 inh-1	FBPA coupling cs	Eya2 inh	mIDH1 inhibitor	others
C/C=C\C=C\C(=O)Nc1cccc(C2=NOC3(C2)C[C@@H](C(N)=O)N(C(=O)C(c2ccccc2)c2ccccc2)C3)c1 (some centres undefined)	-3%	13µM*	-4	0%	1%	TrxR1 insulin=i;TrxR1 inh-3=i
Cc1ccnc(SCc2cc(=O)c(OC(=O)c3ccc(Br)o3)co2)n1	-4%	?	2	-10%	-7%
COC(=O)c1ccccc1S(=O)(=O)N(Cc1ccco1)Cc1cc2cc(OC)ccc2[nH]c1=O	24%	10µM*	3	10%	11%	GR inh=0;TrxR1 inh-2=6*;TrxR1 insulin=i;TrxR1 inh-3=7.4µM*
FC(F)(F)c1ccccc1-c1nccc(-n2ccnc2)n1	nt	nt	-7	nt	nt
CCSc1nccc(-c2nn(-c3ccc(C)cc3)ccc2=O)n1	7%	11%	0	-28%	8%
Cc1ccccc1NC(=O)COC(=O)c1ccc(S(C)(=O)=O)c([N+](=O)[O-])c1	2%	2.5µM*	1	-6%	-5%	TRb SRC2 Alpha=28µM*;HepG2 viability=?;AR-SRC2 inh=i;PPARg DRIP2 FP=i;VDR SRC2 FP=i;TRb-SRC2 FP Fluo=i
Cc1ccc2[nH]c(=O)c(CN(CCCN3CCOCC3)Cc3nnnn3C3CCCC3)cc2c1	9%	20µM*	0	0%	1%	GR inh=?;TrxR1 inh-2=?;TrxR1 insulin=3µM*;TrxR1 inh-3=5.4µM*
NS(=O)(=O)c1ccc(Cc2ncc(C(F)(F)F)cc2Cl)s1	-6%	-11%	1	14%	1%
Nc1nc(=S)[nH]c(N)c1N	2%	-1%	nt	nt	nt
O=C(C[n+]1ccccc1)c1cccc([N+](=O)[O-])c1	1%	-16%	nt	nt	nt
CCOc1cc(C2c3c(-c4ccccc4O)n[nH]c3C(=O)N2Cc2cccnc2)ccc1O (centres undefined)	1%	17%	nt	nt	7%
CCc1c(C(C)S(=O)(=O)c2ccccc2)[nH]c(=O)n1CC (centres undefined)	-16%[57.1 µM]	1.8µM*	0	-1%	4%	GR inh=-13;TrxR1 inh-2=2.4*;TrxR1 insulin=4µM*;TrxR1 inh-3=0.045µM*
CCOc1ccc(S(=O)(=O)NCc2ccccc2)cc1C(N)=O	1%	10%	-20	-14%	10%
COc1cc(CN2c3ccccc3C(=O)CS2(=O)=O)cc(OC)c1	6%	?	nt	-8%	28%
CS(=O)(=O)c1ccc(C(=O)OCC(=O)N2CCC(Cc3ccccc3)CC2)cc1[N+](=O)[O-]	nt	nt	nt	nt	nt	HepG2 viability=9µM*
CCCC1CCN(C(=O)COC(=O)c2ccc(S(C)(=O)=O)c([N+](=O)[O-])c2)CC1	nt	nt	nt	nt	nt	HepG2 viability=6.6µM*
CC(=O)c1cccc(NC(=O)COC(=O)c2ccc(S(C)(=O)=O)c([N+](=O)[O-])c2)c1	1%	1.6µM*	0	3%	-11%	TRb SRC2 Alpha=87µM*;HepG2 viability=?;AR-SRC2 inh=i;PPARg DRIP2 FP=i;VDR SRC2 FP=60µM*;TRb-SRC2 FP Fluo=?
COc1cccc(-c2nc(CS(=O)CC(=O)O)c(C)o2)c1 (centres undefined)	3%	-34%	5	18%	2%
CCOc1ccc(OCC(=O)OCn2c(SC)nnc(C)c2=O)cc1	-3%	-2%	4	-2%	2%
CN1c2ccccc2N(C)C1(C)c1cccc2ccccc12	-8%	50µM*	-30	-9%	5%	GR inh=-15;TrxR1 inh-2=?;TrxR1 insulin=i;TrxR1 inh-3=4.4µM*
COc1cc(CN2CCCCC2C(=O)Nc2ccc(Oc3ccccc3)nc2)ccc1O (centres undefined)	1%	13µM*	-1	10%	7%	GR inh=6;TrxR1 inh-2=?;TrxR1 insulin=i;TrxR1 inh-3=0.14µM*
